According to PubChem BioAssay (NCATS):
Inconclusive results are not listed. A call without a number means that no potency is given here. The source made the active and inactive calls. Calls come from the whole dose curve; as a rule, active = well fitted curve in the direction sought with a large enough effect; inconclusive = small, poorly fitted or top-dose-only effect, or another doubt; inactive = no such curve, though single readings can be large; an effect the other way counts as inactive or inconclusive. Where a SMILES comes first, the peptide text is derived from it.

Experiments:
[1] = qHTS of pediatric cancer cell lines to identify multiple opportunities for drug repurposing: Primary screen for SK-N-SH cells (AID 1347098); note: nearly all actives have a fitted effect of over 65% in size; note: potency is the fitted concentration of half-maximal effect
Outline: (§1)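 Cells (500-1,000/well) rested 5 h, then received compounds for 48 h; metabolically active cells were measured by CellTiter-Glo luminescence. Final concentrations spanned up to 46 µM (MIPE, 11-point) or 0.59 nM-46 µM (NPC, 8-point) in primary screens, 11-point in follow-ups.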

[2] = qHTS of pediatric cancer cell lines to identify multiple opportunities for drug repurposing: Primary screen for NB1643 cells (AID 1347099); note: nearly all actives have a fitted effect of over 50% in size; note: potency is the fitted concentration of half-maximal effect
Outline: (§2)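 ATP-based luminescence (CellTiter-Glo) quantifies viability after a 48-hour exposure. Compounds are dosed across 8 or 11 final concentrations; DMSO and 2.3 µM bortezomib serve as controls.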

[3] = qHTS of pediatric cancer cell lines to identify multiple opportunities for drug repurposing: Primary screen for LAN-5 cells (AID 1347100); note: potency is the fitted concentration of half-maximal effect
Outline: as §1

[4] = qHTS of pediatric cancer cell lines to identify multiple opportunities for drug repurposing: Primary screen for BT-12 cells (AID 1347101); note: nearly all actives have a fitted effect of over 25% in size; note: potency is the fitted concentration of half-maximal effect
Outline: as §1

[5] = qHTS of pediatric cancer cell lines to identify multiple opportunities for drug repurposing: Primary screen for Rh18 cells (AID 1347102); note: nearly all actives have a fitted effect of over 65% in size
Outline: as §1

[6] = qHTS of pediatric cancer cell lines to identify multiple opportunities for drug repurposing: Primary screen for OHS-50 cells (AID 1347103); note: nearly all actives have a fitted effect of over 40% in size; note: potency is the fitted concentration of half-maximal effect
Outline: as §1

[7] = qHTS of pediatric cancer cell lines to identify multiple opportunities for drug repurposing: Primary screen for RD cells (AID 1347104); note: nearly all actives have a fitted effect of over 55% in size; note: potency is the fitted concentration of half-maximal effect
Outline: as §2

[8] = qHTS of pediatric cancer cell lines to identify multiple opportunities for drug repurposing: Primary screen for MG 63 (6-TG R) cells (AID 1347105); note: nearly all actives have a fitted effect of over 50% in size; note: potency is the fitted concentration of half-maximal effect
Outline: as §2

[9] = qHTS of pediatric cancer cell lines to identify multiple opportunities for drug repurposing: Primary screen for Rh30 cells (AID 1347107); note: series mostly up to about 46 µM; nearly all actives have a fitted effect of over 75% in size
Outline: as §1

[10] = qHTS of pediatric cancer cell lines to identify multiple opportunities for drug repurposing: Primary screen for Rh41 cells (AID 1347108);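 note: series mostly up to about 46 µM; luminescence drop marks cytotoxic hits; nearly all actives have a fitted effect of over 70% in size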
Outline: as §2

[11] = qHTS of pediatric cancer cell lines to identify multiple opportunities for drug repurposing: Confirmatory screen for A673 cells (AID 1347110);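 note: cells exposed to compound for 48 h before the viability read; nearly all actives have a fitted effect of over 65% in size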
Outline: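 Forty-eight-hour viability assay. Follow-up compounds ran at 11-point dilutions; positive control bortezomib at 2.3 uM final, neutral control DMSO.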

[12] = qHTS of pediatric cancer cell lines to identify multiple opportunities for drug repurposing: Confirmatory screen for SK-N-MC cells (AID 1347111);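 note: potency is the fitted concentration of half-maximal effect; cells exposed to compound for 48 h before the readout; nearly all actives have a fitted effect of over 70% in size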
Outline: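 Seed 500-1,000 cells/well; rest 5 h at 37 degrees C. Pin-transfer compounds, 11-point titration. Incubate 48 h. Add CellTiter-Glo, 15 min RT, read luminescence.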

[13] = qHTS of pediatric cancer cell lines to identify multiple opportunities for drug repurposing: Confirmatory screen for BT-12 cells (AID 1347112); note: nearly all actives have a fitted effect of over 55% in size; note: potency is the fitted concentration of half-maximal effect
Outline: as §1

[14] = qHTS of pediatric cancer cell lines to identify multiple opportunities for drug repurposing: Confirmatory screen for LAN-5 cells (AID 1347113); note: nearly all actives have a fitted effect of over 65% in size; note: potency is the fitted concentration of half-maximal effect
Outline: as §1

[15] = qHTS of pediatric cancer cell lines to identify multiple opportunities for drug repurposing: Confirmatory screen for NB-EBc1 cells (AID 1347115);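 note: cells exposed to compound for 48 h before the viability read; nearly all actives have a fitted effect of over 45% in size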; note: potency is the fitted concentration of half-maximal effect
Outline: as §1

[16] = qHTS of pediatric cancer cell lines to identify multiple opportunities for drug repurposing: Confirmatory screen for BT-37 cells (AID 1347117); note: nearly all actives have a fitted effect of over 55% in size; note: potency is the fitted concentration of half-maximal effect
Outline: as §1

[17] = qHTS of pediatric cancer cell lines to identify multiple opportunities for drug repurposing: Confirmatory screen for TC32 cells (AID 1347118)
Outline: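 Luminescent ATP read-out (CellTiter-Glo) of metabolically active TC32 cells after 48 h exposure. Concentration-response curves came from 11-point (MIPE, 0.78 nM–46 µM) or 8-point (NPC, 0.59 nM–46 µM) primary titrations; follow-up used 11 points.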

[18] = qHTS of pediatric cancer cell lines to identify multiple opportunities for drug repurposing: Confirmatory screen for MG 63 (6-TG R) cells (AID 1347119); note: nearly all actives have a fitted effect of over 55% in size
Outline: as §1

[19] = qHTS of pediatric cancer cell lines to identify multiple opportunities for drug repurposing: Primary screen for control Hh wild type fibroblast cells (AID 1347106)
Outline: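 Viability after 48 h compound treatment at 37C, 500-1,000 cells/well, read as ATP luminescence with CellTiter-Glo. Primary screens used 11-point (MIPE, 0.78 nM-46 µM) or 8-point (NPC, 0.59 nM-46 µM) final concentrations; follow-up screens used 11-point dilutions.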

[20] = qHTS of pediatric cancer cell lines to identify multiple opportunities for drug repurposing: Confirmatory screen for DAOY cells (AID 1347114); note: nearly all actives have a fitted effect of over 65% in size
Outline: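 Viability measured as metabolically active cells via CellTiter-Glo luminescence following 48 hours of compound exposure, 11-point dilutions in confirmatory testing. 500-1,000 cells/well plated 5 hours before dosing; controls were DMSO and 2.3 µM bortezomib.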

Structure (SMILES) | Potency [1] | Potency [2] | Potency [3] | Potency [4] | Potency [5] | Potency [6] | Potency [7] | Potency [8] | Potency [9] | Potency [10] | Potency [11] | Potency [12] | Potency [13] | Potency [14] | Potency [15] | Potency [16] | Potency [17] | Potency [18] | Potency [19] | Potency [20]
CCCC(=O)O[C@]1(C(=O)COC(=O)CC)CC[C@H]2[C@@H]3CCC4=CC(=O)CC[C@]4(C)[C@H]3[C@@H](O)C[C@@]21C | inactive | inactive | inactive | inactive | inactive | inactive | inactive | inactive | inactive | inactive | inactive | 6.57 µM (active) | inactive | inactive | inactive | inactive | 8.27 µM (active) | inactive |  | 
C[C@H]1C[C@H](O)c2ccsc2S1(=O)=O | inactive | inactive | inactive | inactive | inactive | inactive |  | inactive | inactive |  |  |  |  |  |  |  |  |  | inactive | 
C[C@H]1NCc2cc(-c3ccc4c(=O)c(C(=O)O)cn(C5CC5)c4c3OC(F)F)ccc21 | inactive | inactive | inactive | inactive | inactive | inactive | inactive | inactive | inactive |  |  |  |  |  |  |  |  |  |  | 
CC(=O)N[C@@H](CO)C(=O)N[C@@H](CC(=O)O)C(=O)N[C@@H](CCCCN)C(=O)N1CCC[C@H]1C(=O)O (Ac-SDKP-OH) | inactive | inactive | inactive | inactive | inactive | inactive |  | inactive | inactive | inactive |  |  |  |  |  |  |  |  |  | 
CC(=O)OCC(=O)[C@@]1(O)[C@H](OC(C)=O)C[C@H]2[C@@H]3CCC4=CC(=O)C=C[C@]4(C)[C@@]3(F)[C@@H](O)C[C@@]21C | inactive | inactive | inactive | inactive | inactive | inactive | inactive | inactive | inactive | inactive | inactive |  | inactive | inactive | inactive | inactive |  | inactive |  | inactive
COCCOCC(OC)OC | inactive | inactive | inactive | inactive | inactive | inactive |  | inactive | inactive | inactive |  |  |  |  |  |  |  |  | inactive | 
Cc1ccc(C(C)OC(=O)C2(C)CCC(C(=O)O)C2(C)C)cc1 (configuration not stated) | inactive | inactive | inactive | inactive | inactive | inactive |  | inactive | inactive | inactive |  |  |  |  |  |  |  |  | inactive | 
O=C1CC2(CCCC2)CC(=O)N1CCNCC1COc2ccccc2O1 (configuration not stated) | inactive | inactive | inactive | inactive | inactive | inactive | inactive | inactive | inactive | inactive |  |  |  |  |  |  |  |  |  | 
CN(C)CCOC(c1ccccc1)c1ccc(Br)cc1 (configuration not stated) | 15.4 µM (active) | inactive | inactive | inactive | inactive | 21.9 µM (active) |  | inactive | inactive | inactive |  |  |  |  |  |  |  |  |  | 
CC(C)C[C@H](NC(=O)CNC(=O)[C@H](Cc1ccc(O)cc1)NC(=O)[C@H](CO)NC(=O)[C@H](Cc1c[nH]c2ccccc12)NC(=O)[C@H](Cc1cnc[nH]1)NC(=O)[C@@H]1CCC(=O)N1)C(=O)N[C@@H](CCCN=C(N)N)C(=O)N1CCC[C@H]1C(=O)NCC(N)=O (stereo in doubt) | inactive | inactive | inactive | inactive | inactive | inactive | inactive | inactive | inactive | inactive |  |  |  |  |  |  |  |  |  | 
Cc1ccccc1N1CCN(CCc2nnc3n2CCCC3)CC1 | inactive | inactive | inactive | inactive | inactive | inactive |  | inactive | inactive | inactive |  |  |  |  |  |  |  |  | inactive | 
CCOC(=O)C(O)c1ccccc1 (configuration not stated) | inactive | inactive | inactive | inactive | inactive | inactive |  | inactive | inactive | inactive |  |  |  |  |  |  |  |  | inactive | 
CC(CC(C#N)(c1ccccc1)C(C)C)N(C)C (configuration not stated) | inactive | inactive | inactive | inactive | inactive | inactive | inactive | inactive | inactive | inactive |  |  |  |  |  |  |  |  |  | 
O=C(CCCCCCCCC#CI)Oc1ccccc1 | inactive | inactive | inactive | inactive | inactive | inactive | inactive | inactive | inactive | inactive |  |  |  |  |  |  |  |  |  | 
CCOC(=O)Cn1cccc1-c1nc(-c2ccc(OC)cc2)c(-c2ccc(OC)cc2)s1 | inactive | inactive | inactive | inactive | inactive |  | inactive | inactive | inactive | inactive |  |  |  |  |  |  |  |  | inactive | 
CC(C)(C)c1ccc(O)c(O)c1 | 25 µM (active) | 17.2 µM (active) | 19.3 µM (active) | 25.2 µM (active) |  |  | 8.63 µM (active) |  |  |  |  |  |  |  |  |  |  |  |  | 
CC(C)Cc1ccc(C(C)C(=O)OCc2ccccn2)cc1 (configuration not stated) | inactive | inactive | inactive | inactive | inactive |  | inactive | inactive | inactive | inactive |  |  |  |  |  |  |  |  | inactive | 
O=[N+]([O-])c1ccc(O)c2ncccc12 | 3.44 µM (active) | 1.88 µM (active) | 3.76 µM (active) | 5.5 µM (active) |  | 5.5 µM (active) | 5.31 µM (active) | 6.68 µM (active) |  |  |  | 8.27 µM (active) | 20.8 µM (active) | 9.27 µM (active) | 7.37 µM (active) | 7.37 µM (active) | 5.85 µM (active) |  |  | 
CN1C(CSCC(F)(F)F)Nc2cc(Cl)c(S(N)(=O)=O)cc2S1(=O)=O (configuration not stated) | inactive | inactive | inactive | inactive | inactive |  | inactive | inactive | inactive | inactive |  |  |  |  |  |  |  |  |  | 
CCCCN(CCCC)C(C(N)=O)c1ccc(OC)cc1 (configuration not stated) | inactive | inactive | inactive | inactive | inactive |  | inactive | inactive | inactive | inactive |  |  |  |  |  |  |  |  | inactive | 
O=C(c1ccco1)N1CCNCC1 | inactive | inactive | inactive |  | inactive | inactive | inactive | inactive | inactive |  |  |  |  |  |  |  |  |  | inactive | 
